Data: PubChem BioAssay (Tox21)
A number with no mark means an inactive call. Calls follow the shape of the full dose curve.

assay: qHTS assay to identify small molecule agonists of the sonic hedgehog signaling (Shh) pathway (AID 1259368); conditions: NIH/3T3 Gli1-Luc reporter, luciferase, 24 h; series mostly up to 92.4 µM; activity change: at the top concentration;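 also: NIH/3T3-derived 3T3Gli1-Luc cells carrying a stable Gli1-driven firefly luciferase reporter; nearly all actives have a fitted effect of over 15% in size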
Source text: National Center for Advancing Translational Sciences [NCATS]
NIH Chemical Genomics Center [NCGC]
U.S. Environmental Protection Agency [EPA]
National Institutes of Environmental Health Sciences [NIEHS]
National Toxicology Program [NTP]
The sonic hedgehog (Shh) pathway is essential for normal embryonic development. Dysregulation of the Shh pathway can cause severe developmental defects in organs. Therefore chemicals that interfere with the pathway are potential developmental toxicants. A cell line designated 3T3Gli1-Luc (DMB/OARSA/CFSAN/FDA, Laurel, MD), a NIH/3T3 derived clone containing stably integrated Gli1-Luc reporter is used to detect chemical interference of the Shh pathway, by changes in the expression of the firefly Luc gene under the control of the Gli1 transcriptional response element. This cell line was used to screen Tox21 libraries for identifying and prioritizing the potential developmental toxicants that interfere Shh pathway.
3T3 Gli1-Luc cells were dispensed at 2,000 per well in 5uL of culture medium into white solid bottom 1536-well plates (Greiner Bio-One, Monroe, NC) using a Multidrop Combi (Thermo Scientific, Waltham, MA) dispenser. The assay plates were incubated at 37 C and 5% CO2 for 4hr, and then 23nL of compounds dissolved in DMSO and positive control were transferred using a Pintool station (Wako, San Diego, CA). The assay plates were incubated at 37C and 5% CO2 for 24hr. For luciferase read, 4uL of Amplite Luciferase reporter gene assay reagent (AAT Bioquest, Inc. Sunnyvale, CA) was added to each well of the assay plates using Flying Reagent Dispenser (FRD, Aurora Discovery, San Diego, CA) and incubated at room temperature for 30min. The luminescence signal was measured using a ViewLux plate reader (Perkin Elmer, Shelton, CT).
% is scaled to controls: 0 for no effect and ±100 for the full control effect.

SMILES | activity change
CCc1cnc(C(=O)O)c(C(=O)O)c1 | -0.488%
C=CC(=O)NC(C)(C)C | -0.465%
CCCC1CCOC(C)S1 (stereo not given) | 0.213%
O=[N+]([O-])c1cccc(I)c1 | -0.0712%
CC(CN=Cc1ccccc1O)N=Cc1ccccc1O (stereo not given) | 0.0613%
Cc1c(Cl)cccc1[N+](=O)[O-] | -0.336%
CCc1c(C)[nH]c2c1C(=O)C(CN1CCOCC1)CC2 (stereo not given) | 0.997% [at 42.5 µM, hits give high values]
CCCC(=O)OCCC(C)C | 0.9%
FC1(F)C(F)(F)C(F)(F)C2(F)C(F)(C1(F)F)C(F)(F)C(F)(F)C1(F)C(F)(F)C(F)(F)C(F)(F)C(F)(F)C12F (stereo not given) | 0.829%
CC(CCl)OC(C)CCl (stereo not given) | -0.166%
CCCC(=O)OCc1ccccc1 | -0.0939%
CC(O)C(C)O (stereo not given) | -1.37%
Cc1nc(C)c(C)nc1C | -3.01%
CC1(C)[C@@H]2CC[C@]3(C2)[C@@H]1C(=O)CCC3(C)C | 0.16%
Nc1ccccc1Nc1ccccc1 | -8.52%
CC(C(=O)O)c1ccc(/C=C2\CCCCC2=O)cc1 (stereo not given) | 3.72% [at 42.5 µM, hits give high values]
O=S(=O)(O)c1cc(Cl)c(Cl)cc1Cl | -2.59%
CCCCCCCCCC(C)C=O (stereo not given) | 2.57%
Clc1nc2ccccc2nc1Cl | -1.56%
O=C(O)c1ccc2cc(O)ccc2c1 | 0.159%

SMILES | activity change
O=[N+]([O-])c1ccccc1CCO | 0.856%
Clc1cc(Cl)c2c(c1)N=C1CCCCCN1C2 | 11.4% [at 42.5 µM, hits give high values]
CCOc1ccc(NC(C)=O)cc1N | -2.01%
CC(C)C[C@H](NC(=O)[C@H](Cc1ccccc1)NC(=O)c1cnccn1)B(O)O | 9.25% [at 42.5 µM, hits give high values]
CC(C)Oc1ccccc1O | -0.219%
CC(C)(C)c1ccc(CCC=O)cc1 | -0.228%
CCCN(C1CCN(C(=O)C2CCNCC2)CC1)[C@@H]1CCc2ccc(OC)cc2C1 | -12.7%
COC(=O)/C=C/C(C)=C\C=C\C(C)=C\C=C\C=C(C)\C=C\C=C(C)\C=C\C(=O)O | 4.03%
O=Cc1ccc(Cl)c([N+](=O)[O-])c1 | -12.8%
CCOC(OCC)OCC | -0.111%
CCCCCCCCCCCCCCCCC(=O)O | -2.06% [at 42.5 µM, hits give high values]
COc1ccc(CN(CCN(C)C)c2ncccn2)cc1 | 0.237% [at 42.5 µM, hits give high values]
COc1ccc(/C=C/S(=O)(=O)NC(=O)c2ccc(C)cc2Cl)cc1 | -0.0019%
O=C(O)c1cccnc1Nc1cccc(C(F)(F)F)c1 | 1.33% [at 42.5 µM, hits give high values]
CO[C@@H]1COCC[C@@H]1N[C@@H]1CC[C@@](C(=O)N2CCc3ncc(C(F)(F)F)cc3C2)(C(C)C)C1 | 0.773%
OCCc1ccncc1 | -2.45%
O=C(O)c1ccccc1-n1cc(C(=O)O)c(=O)c2cc(Nc3c(F)cc(F)cc3Cl)c(Cl)cc21 | 0.104%
O=C(c1ccco1)N1CCNCC1 | 0.0673% [at 42.5 µM, hits give high values]
O=C1C=CCCC1 | 0.0853%
Oc1ccc(CCNCCCCCCNCCc2ccccc2)cc1O | -7% [at 42.5 µM, hits give high values]
